According to PubChem BioAssay AID1159580 (chemical genetic matrix, 2015):
Out of some 5,500 compounds screened, about 2,000 (36%) were called active. Roughly 18% stayed inconclusive and do not appear here. Cut-off read from the data, not from the text of the source: active = normalized growth mostly below about 0.91 (no sharp cut-off); inconclusive = no clear call, values can overlap the other calls; inactive = mostly above about 0.92. Some of the results follow.

Assay: chemical genetic growth profiling, strain panel (AID 1159580);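 note: tested at 20 µM; growth read once vehicle control cultures reached saturation at 30 °C; 1 = growth at the plate median or of vehicle wells; lower values mean less growth of the strain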
Settings: S. cerevisiae deletion strains, growth OD

Measured: normalized growth

Clc1cc(Cl)cc(Br)c1
inactive: locus YAL013W, strain DEP1, hits give low values 1.03 | locus YBR229C, strain ROT2, hits give low values 1.02 | locus YDL101C, strain DUN1, hits give low values 1.02 | locus YDL134C, strain PPH21, hits give low values 1.02 | locus YDR150W, strain NUM1, hits give low values 1.04 | locus YEL061C, strain CIN8, hits give low values 1.03 | locus YGR078C, strain PAC10, hits give low values 1.01 | locus YHR030C, strain SLT2, hits give low values 1.1 | locus YHR087W, strain rtc3, hits give low values 1.05 | locus YJR043C, strain POL32, hits give low values 1.01 | locus YJR075W, strain HOC1, hits give low values 1 | locus YLR039C, strain RIC1, hits give low values 1.09 | locus YLR058C, strain SHM2 (second series), hits give low values 1.02 | locus YLR085C, strain ARP6, hits give low values 1.14 | locus YLR262C, strain YPT6, hits give low values 1.07 | locus YML094W, strain GIM5, hits give low values 1.04 | locus YMR219W, strain ESC1, hits give low values 1.02 | locus YMR263W, strain SAP30, hits give low values 1.02 | locus YNL128W, strain TEP1, hits give low values 1.02 | locus YNL153C, strain GIM3, hits give low values 1.01 | locus YNL298W, strain CLA4 (second series), hits give low values 1.08 | locus YNL322C, strain KRE1, hits give low values 1.02 | locus YNR030W, strain Alg12, hits give low values 1.05 | locus YPL055C, strain LGE1, hits give low values 1.03 | locus YPL241C, strain CIN2, hits give low values 1.04 | locus YPR135W, strain CTF4, hits give low values 1.16
